# What was measured:
# [1] = biological target: T1, Serine/threonine-protein kinase Nek9 (Homo sapiens) (UniProt Q8TD19); details: at 1 µM;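 further: each value is a mean percent inhibition of NEK9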
# T1 sequence (whole entry): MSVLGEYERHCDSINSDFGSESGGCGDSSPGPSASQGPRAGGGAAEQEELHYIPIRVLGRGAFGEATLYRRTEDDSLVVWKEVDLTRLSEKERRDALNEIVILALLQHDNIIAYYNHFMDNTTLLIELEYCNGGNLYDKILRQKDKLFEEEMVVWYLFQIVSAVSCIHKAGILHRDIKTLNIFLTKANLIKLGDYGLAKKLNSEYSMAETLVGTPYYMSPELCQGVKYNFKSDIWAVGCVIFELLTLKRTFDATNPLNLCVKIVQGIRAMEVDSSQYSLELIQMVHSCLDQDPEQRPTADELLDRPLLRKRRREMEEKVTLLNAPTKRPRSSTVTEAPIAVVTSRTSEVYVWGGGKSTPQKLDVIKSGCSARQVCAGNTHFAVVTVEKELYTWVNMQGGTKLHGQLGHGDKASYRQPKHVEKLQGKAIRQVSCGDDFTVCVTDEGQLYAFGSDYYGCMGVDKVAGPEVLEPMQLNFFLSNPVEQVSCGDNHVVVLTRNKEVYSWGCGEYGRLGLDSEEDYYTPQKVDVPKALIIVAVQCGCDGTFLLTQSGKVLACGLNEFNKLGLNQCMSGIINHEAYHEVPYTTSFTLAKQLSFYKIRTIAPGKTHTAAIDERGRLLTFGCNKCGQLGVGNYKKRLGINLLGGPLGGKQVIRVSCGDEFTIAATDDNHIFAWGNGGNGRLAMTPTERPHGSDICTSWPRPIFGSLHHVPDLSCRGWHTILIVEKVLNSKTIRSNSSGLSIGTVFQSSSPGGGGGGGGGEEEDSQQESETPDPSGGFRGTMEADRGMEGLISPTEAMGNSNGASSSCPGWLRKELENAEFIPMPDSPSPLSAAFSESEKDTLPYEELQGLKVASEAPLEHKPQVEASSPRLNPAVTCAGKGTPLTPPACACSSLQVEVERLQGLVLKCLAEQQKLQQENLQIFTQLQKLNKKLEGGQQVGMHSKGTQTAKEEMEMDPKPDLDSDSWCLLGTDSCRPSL
# [2] = biological target: Serine/threonine-protein kinase PLK1 (Homo sapiens) (UniProt P53350); details: at 0.1 µM
# Serine/threonine-protein kinase PLK1 (Homo sapiens), sequence (P53350 whole entry): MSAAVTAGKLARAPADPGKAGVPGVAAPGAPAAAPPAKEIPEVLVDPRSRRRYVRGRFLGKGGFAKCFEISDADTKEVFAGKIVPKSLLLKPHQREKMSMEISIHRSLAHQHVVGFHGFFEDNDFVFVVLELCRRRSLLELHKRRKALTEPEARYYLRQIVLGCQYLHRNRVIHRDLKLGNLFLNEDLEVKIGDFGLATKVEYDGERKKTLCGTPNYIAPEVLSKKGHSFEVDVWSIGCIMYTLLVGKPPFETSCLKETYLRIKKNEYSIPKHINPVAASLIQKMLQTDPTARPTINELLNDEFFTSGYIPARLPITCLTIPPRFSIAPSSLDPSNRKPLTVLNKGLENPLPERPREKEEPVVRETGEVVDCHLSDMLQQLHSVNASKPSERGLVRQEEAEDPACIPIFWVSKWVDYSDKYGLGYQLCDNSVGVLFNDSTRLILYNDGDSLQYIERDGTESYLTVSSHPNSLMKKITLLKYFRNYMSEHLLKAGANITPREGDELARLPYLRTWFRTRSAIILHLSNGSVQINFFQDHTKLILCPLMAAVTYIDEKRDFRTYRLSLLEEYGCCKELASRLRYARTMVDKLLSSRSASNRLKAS
# [3] = biological target: Serine/threonine-protein kinase PLK1 (Homo sapiens) (UniProt P53350); details: at 1 µM
# [4] = biological target: T2, Dual specificity protein kinase TTK (Homo sapiens) (UniProt P33981); details: at 0.1 µM
# T2 sequence (whole entry): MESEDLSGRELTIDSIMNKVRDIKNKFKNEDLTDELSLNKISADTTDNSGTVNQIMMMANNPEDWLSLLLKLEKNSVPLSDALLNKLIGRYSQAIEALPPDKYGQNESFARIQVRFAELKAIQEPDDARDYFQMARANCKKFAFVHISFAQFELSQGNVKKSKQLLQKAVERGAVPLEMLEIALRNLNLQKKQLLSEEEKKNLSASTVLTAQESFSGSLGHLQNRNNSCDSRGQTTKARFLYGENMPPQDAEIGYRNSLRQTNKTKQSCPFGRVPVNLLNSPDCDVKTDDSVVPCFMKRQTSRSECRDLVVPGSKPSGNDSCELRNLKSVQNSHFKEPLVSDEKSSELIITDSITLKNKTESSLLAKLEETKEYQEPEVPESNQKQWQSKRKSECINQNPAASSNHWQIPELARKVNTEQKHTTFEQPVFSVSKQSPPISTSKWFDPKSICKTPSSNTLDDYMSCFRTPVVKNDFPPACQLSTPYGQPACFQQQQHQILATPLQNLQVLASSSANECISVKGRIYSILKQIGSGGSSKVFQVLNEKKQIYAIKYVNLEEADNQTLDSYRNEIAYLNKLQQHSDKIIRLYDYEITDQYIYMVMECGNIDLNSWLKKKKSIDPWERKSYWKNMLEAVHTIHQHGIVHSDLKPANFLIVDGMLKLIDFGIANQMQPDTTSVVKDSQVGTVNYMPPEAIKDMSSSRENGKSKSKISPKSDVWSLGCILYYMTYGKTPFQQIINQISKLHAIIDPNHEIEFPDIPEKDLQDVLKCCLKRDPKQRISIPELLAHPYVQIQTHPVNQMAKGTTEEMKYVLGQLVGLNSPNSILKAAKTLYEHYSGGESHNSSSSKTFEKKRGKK
# [5] = test system: T3, Receptor-type tyrosine-protein kinase FLT3 (Homo sapiens), P36888 [D835Y]; details: at 1 µM
# T3 sequence (whole entry): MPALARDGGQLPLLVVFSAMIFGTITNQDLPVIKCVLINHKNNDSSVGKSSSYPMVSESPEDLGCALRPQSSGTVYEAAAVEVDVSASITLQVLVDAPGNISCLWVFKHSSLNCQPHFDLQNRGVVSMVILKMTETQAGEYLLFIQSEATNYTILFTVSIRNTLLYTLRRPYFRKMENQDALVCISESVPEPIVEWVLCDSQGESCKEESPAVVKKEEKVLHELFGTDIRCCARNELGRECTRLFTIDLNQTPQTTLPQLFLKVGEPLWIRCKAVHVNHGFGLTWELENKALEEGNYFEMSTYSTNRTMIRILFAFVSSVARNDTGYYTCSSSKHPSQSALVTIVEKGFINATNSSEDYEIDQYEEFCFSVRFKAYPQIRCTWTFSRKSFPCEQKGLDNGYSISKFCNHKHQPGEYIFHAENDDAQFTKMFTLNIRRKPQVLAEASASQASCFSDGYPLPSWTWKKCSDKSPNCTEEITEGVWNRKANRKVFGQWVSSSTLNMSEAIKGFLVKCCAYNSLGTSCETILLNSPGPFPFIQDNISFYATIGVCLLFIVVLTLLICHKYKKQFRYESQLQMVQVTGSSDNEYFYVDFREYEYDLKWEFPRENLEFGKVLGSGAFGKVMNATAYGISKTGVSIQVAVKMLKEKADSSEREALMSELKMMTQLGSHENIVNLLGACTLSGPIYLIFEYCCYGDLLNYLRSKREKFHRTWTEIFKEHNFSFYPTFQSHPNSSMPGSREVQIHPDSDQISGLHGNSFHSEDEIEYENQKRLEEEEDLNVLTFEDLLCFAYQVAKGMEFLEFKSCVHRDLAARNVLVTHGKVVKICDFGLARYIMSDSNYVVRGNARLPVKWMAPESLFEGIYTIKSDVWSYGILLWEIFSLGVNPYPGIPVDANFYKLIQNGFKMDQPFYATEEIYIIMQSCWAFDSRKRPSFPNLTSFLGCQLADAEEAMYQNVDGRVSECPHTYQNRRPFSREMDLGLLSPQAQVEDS
# [6] = biological target: Vascular endothelial growth factor receptor 3 (Homo sapiens) (UniProt P35916); details: at 0.1 µM
# Vascular endothelial growth factor receptor 3 (Homo sapiens), sequence (P35916 whole entry): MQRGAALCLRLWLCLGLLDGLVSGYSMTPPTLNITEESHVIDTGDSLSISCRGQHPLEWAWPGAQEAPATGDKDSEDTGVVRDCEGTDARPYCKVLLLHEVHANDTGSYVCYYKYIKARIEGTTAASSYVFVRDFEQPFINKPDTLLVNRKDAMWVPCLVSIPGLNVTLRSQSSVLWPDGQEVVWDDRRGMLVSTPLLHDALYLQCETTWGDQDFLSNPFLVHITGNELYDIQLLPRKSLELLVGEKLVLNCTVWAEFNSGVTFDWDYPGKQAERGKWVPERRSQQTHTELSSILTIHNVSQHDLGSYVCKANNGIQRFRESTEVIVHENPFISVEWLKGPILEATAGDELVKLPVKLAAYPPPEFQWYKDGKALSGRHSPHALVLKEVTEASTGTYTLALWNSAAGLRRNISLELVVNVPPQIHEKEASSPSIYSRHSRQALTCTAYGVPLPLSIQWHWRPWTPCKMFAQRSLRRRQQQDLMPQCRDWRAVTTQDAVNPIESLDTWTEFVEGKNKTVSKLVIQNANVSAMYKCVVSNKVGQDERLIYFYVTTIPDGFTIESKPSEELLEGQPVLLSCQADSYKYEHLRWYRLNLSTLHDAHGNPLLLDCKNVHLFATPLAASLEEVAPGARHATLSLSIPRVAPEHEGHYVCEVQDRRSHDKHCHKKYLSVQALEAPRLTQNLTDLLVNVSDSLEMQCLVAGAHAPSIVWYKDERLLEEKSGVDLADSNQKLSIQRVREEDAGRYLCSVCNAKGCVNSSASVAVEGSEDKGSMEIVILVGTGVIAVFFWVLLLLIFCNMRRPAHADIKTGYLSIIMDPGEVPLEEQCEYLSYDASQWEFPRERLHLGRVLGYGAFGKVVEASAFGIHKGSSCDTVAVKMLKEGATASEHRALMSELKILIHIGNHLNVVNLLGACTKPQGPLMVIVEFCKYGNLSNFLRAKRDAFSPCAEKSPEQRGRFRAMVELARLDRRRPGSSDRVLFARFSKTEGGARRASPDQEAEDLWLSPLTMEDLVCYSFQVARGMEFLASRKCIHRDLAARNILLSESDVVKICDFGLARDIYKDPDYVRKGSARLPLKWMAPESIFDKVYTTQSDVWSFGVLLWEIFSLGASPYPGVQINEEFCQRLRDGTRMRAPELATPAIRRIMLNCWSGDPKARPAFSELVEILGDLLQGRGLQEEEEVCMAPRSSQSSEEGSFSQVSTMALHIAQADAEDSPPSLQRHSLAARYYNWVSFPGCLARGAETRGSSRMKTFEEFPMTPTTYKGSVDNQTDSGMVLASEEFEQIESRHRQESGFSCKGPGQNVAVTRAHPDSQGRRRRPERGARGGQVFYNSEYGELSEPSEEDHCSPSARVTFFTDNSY
# [7] = biological target: Vascular endothelial growth factor receptor 3 (Homo sapiens) (UniProt P35916); details: at 1 µM
# [8] = biological target: Macrophage colony-stimulating factor 1 receptor (Homo sapiens) (UniProt P07333); details: at 0.1 µM
# Macrophage colony-stimulating factor 1 receptor (Homo sapiens), sequence (P07333 whole entry): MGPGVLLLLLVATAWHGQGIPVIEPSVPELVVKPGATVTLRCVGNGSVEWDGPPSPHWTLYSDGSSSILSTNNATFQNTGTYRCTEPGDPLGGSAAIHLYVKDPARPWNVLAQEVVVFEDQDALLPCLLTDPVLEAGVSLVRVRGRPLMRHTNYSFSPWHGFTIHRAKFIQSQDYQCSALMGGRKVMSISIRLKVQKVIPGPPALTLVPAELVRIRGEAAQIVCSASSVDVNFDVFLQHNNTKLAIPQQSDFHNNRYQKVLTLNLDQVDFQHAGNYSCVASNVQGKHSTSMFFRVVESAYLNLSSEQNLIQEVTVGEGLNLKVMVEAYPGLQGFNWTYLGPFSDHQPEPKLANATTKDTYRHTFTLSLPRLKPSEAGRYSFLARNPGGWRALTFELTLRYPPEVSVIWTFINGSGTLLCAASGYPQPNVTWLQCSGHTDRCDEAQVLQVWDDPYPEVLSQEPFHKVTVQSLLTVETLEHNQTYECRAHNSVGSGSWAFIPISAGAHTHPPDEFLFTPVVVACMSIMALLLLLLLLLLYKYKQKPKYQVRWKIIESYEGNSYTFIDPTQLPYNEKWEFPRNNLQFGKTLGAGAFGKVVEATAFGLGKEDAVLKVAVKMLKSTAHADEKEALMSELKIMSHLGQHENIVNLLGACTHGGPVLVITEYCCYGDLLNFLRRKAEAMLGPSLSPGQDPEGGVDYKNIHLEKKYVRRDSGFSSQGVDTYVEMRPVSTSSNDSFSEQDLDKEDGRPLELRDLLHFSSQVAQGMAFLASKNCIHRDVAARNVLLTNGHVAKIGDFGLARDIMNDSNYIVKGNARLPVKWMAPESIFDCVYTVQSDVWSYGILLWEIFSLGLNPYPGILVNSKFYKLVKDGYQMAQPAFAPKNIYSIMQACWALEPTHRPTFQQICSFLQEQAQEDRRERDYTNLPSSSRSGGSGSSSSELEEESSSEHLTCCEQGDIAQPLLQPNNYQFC
# [9] = biological target: Macrophage colony-stimulating factor 1 receptor (Homo sapiens) (UniProt P07333); details: at 1 µM
# [10] = biological target: Tyrosine-protein kinase Fyn (Homo sapiens) (UniProt P06241); details: at 0.1 µM
# Tyrosine-protein kinase Fyn (Homo sapiens), sequence (P06241 2-537 limits assumed): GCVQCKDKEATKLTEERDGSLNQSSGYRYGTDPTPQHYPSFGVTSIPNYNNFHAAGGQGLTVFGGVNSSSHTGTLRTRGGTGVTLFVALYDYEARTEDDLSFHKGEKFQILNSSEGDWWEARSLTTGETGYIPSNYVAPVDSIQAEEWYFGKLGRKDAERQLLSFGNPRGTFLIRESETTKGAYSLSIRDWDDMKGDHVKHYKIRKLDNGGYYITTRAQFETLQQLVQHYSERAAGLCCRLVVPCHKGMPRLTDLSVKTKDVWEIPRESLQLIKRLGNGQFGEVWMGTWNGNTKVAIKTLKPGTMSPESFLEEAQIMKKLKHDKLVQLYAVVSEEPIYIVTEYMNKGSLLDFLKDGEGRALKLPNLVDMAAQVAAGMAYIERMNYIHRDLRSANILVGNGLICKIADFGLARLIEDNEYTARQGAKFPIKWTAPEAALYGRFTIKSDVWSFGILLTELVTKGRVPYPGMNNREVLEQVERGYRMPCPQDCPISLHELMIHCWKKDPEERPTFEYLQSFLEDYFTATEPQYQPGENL
smiles,measurement,setting,value
CCn1c(-c2nonc2N)nc2c(C#CC(C)(C)O)nc(OC[C@@H](N)c3ccccc3)cc21,inhibition,[1],-5.29%
same,inhibition,[2],7.34%
same,inhibition,[3],0.17%
same,inhibition,[4],-3.32%
same,inhibition,[5],2.58%
same,inhibition,[6],17.4%
same,inhibition,[7],68.9%
same,inhibition,[8],-0.21%
same,inhibition,[9],-0.91%
same,inhibition,[10],2.28%
Cc1ccc(C(=O)NC2CCCCC2)cc1-c1ccc(C(=O)NCC2CC2)cc1,inhibition,[1],-4.93%
same,inhibition,[2],3%
same,inhibition,[3],2.23%
same,inhibition,[4],2.82%
same,inhibition,[5],-1.53%
same,inhibition,[6],3.84%
same,inhibition,[7],5.49%
same,inhibition,[8],-0.58%
same,inhibition,[9],5.17%
same,inhibition,[10],-0.84%
O=C1Nc2ccc(C(=O)c3ccco3)cc2C1=Cc1cc(Cl)c(O)c(Cl)c1,inhibition,[1],5.76%
same,inhibition,[2],9.81%
same,inhibition,[3],43.2%
same,inhibition,[4],10.9%
same,inhibition,[5],29.9%
same,inhibition,[6],6.18%
same,inhibition,[7],12.3%
same,inhibition,[8],26.3%
same,inhibition,[9],74%
same,inhibition,[10],3.62%
CN(C)c1cc2c(Nc3ccc4nc(Cc5ccccc5)[nH]c4c3)ncnc2cn1,inhibition,[1],10.6%
same,inhibition,[2],6.15%
same,inhibition,[3],6.34%
same,inhibition,[4],13.2%
same,inhibition,[5],-1.97%
same,inhibition,[6],7.56%
same,inhibition,[7],11.3%
same,inhibition,[8],4.7%
same,inhibition,[9],15.4%
same,inhibition,[10],4.62%
COc1cc2c(cc1Nc1nc(N3CCc4ccccc43)c3cc[nH]c3n1)N(C(=O)CN(C)C)CC2,inhibition,[1],0.78%
same,inhibition,[2],5.82%
same,inhibition,[3],25.4%
same,inhibition,[4],7.66%
same,inhibition,[5],2.32%
same,inhibition,[6],12.9%
same,inhibition,[7],13.7%
same,inhibition,[8],1.41%
same,inhibition,[9],2.14%
same,inhibition,[10],-1.37%
CN1CCC(C(=O)Nc2n[nH]c3nnc(-c4ccccc4)cc23)CC1,inhibition,[1],19.2%
same,inhibition,[2],6.37%
same,inhibition,[3],4.03%
same,inhibition,[4],12.6%
same,inhibition,[5],-2.63%
same,inhibition,[6],2.1%
same,inhibition,[7],3.3%
same,inhibition,[8],0.38%
same,inhibition,[9],3.05%
same,inhibition,[10],0.66%
COc1ccc2cc(-c3c(-c4ccncc4)nc(-c4ccc([S+](C)[O-])cc4)n3C)ccc2c1 (stereo not given),inhibition,[1],0.29%
same,inhibition,[2],1.98%
same,inhibition,[3],4.45%
same,inhibition,[4],4.12%
same,inhibition,[5],5.59%
same,inhibition,[6],1.55%
same,inhibition,[7],0.4%
same,inhibition,[8],-0.21%
same,inhibition,[9],-0.69%
same,inhibition,[10],3.05%
NC(=O)c1ccc(-c2nc(-c3ccccn3)c(-c3ccc4c(c3)OCO4)[nH]2)cc1,inhibition,[1],6.43%
same,inhibition,[2],5.18%
same,inhibition,[3],2.1%
same,inhibition,[4],6.47%
same,inhibition,[5],1.63%
same,inhibition,[6],0.44%
same,inhibition,[7],-0.31%
same,inhibition,[8],1.36%
same,inhibition,[9],2.49%
same,inhibition,[10],1.15%

# — ChEMBL document CHEMBL1961873, “Compounds: GSK PKIS; Assays: Nanosyn kinase panel” (2012)
